Assay in all cases: NCI-60 one-dose screen, 48 h (100 = growth as untreated, 0 = no growth, -100 = all killed)
Settings in all cases: 10 µM unless noted

The test system of assay [1] is SR leukemia.
Assay [2] deals with RPMI-8226 leukemia.
The test system of assay [3] is OVCAR-8 ovarian.
The test system of assay [4] is OVCAR-5 ovarian.
The subject of assay [5] is SK-OV-3 ovarian.
Assay [6] deals with IGROV1 ovarian.
For assay [7], the system named is OVCAR-3 ovarian.
Assay [8] deals with HS 578T breast.
For assay [9], the system named is NCI/ADR-RES ovarian.
In assay [10] the test system is OVCAR-4 ovarian.

The panel holds about 83,000 compounds, 20% with a hit somewhere; the sample as a whole holds those more often.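 Interpretation: 100, growth as untreated; towards 0, rising growth inhibition; 0, no net growth; 0 to -100, cell death. Compounds scoring below 10 were considered active.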 Values without a mark were called inactive. Active and inactive are the calls of the source.

In the case of `Nc1nc(N)c2cc(Sc3cccc(C(F)(F)F)c3)ccc2n1`, the growth in assay [1] is -27.1% (active); in [2], 5.83% (active); in assay [3], 31%; in assay [4], 45.1%; in assay [5] it was 63.9%; in assay [6], 21.9%. Besides, the growth in assay [7] is 25.4%; in assay [8], 40.4%; in assay [9], 17.7%.

`CC(O)C(O)C(O)C(O)C(O)C(=O)NNc1ccccc1` (stereo not given): the growth is 49.7% in [1]; 99.1% in assay [2]; 96.4% in assay [3]; 96.5% in assay [10]; 99.5% in assay [5]; 80% in assay [6]. The figures for the growth in assay [7], in assay [8] and in [9] were 99.4%, 91.2% and 84.2%, respectively.

Regarding `CCN1CCCC(Nc2cc(C)nc(/N=C(/N)Nc3ccc(Cl)c(Cl)c3)n2)C1` (stereo not given), the growth in assay [1] is -60.3% (active); in assay [2] it was -31.6% (active); in assay [3] it was -21.5% (active); in [10] it was -17.3% (active); in assay [5] it was 6.57% (active); in assay [6], 14.5%. For the same compound, the results for the growth in [7], in assay [8] and in [9] were -49% (active), -37.8% (active) and 17.2%, respectively.

In the case of `C(=N\Nc1ccc2ccccc2n1)/c1ccccn1`, the growth in assay [1] is 6.86% (active); in assay [2], 25.1%; in [3] it was 18.5%; in [10], 22.2%; in assay [5], 26.1%; in assay [6] it was 2.7% (active). In addition, the growth was 44.7% in assay [7], 38.4% in [8] and 18.6% in [9].

As for `Oc1ccc(Cl)cc1Cc1cc(Cl)ccc1O`, the growth in [1] is 81.4%; in assay [2], -1.2% (active); in [3], 20.9%; in assay [10], 38.7%; in assay [5], 84.8%; in assay [6] it was 41.1%. Besides, the growth is 9.92% (active) in assay [7] and 34.2% in [8].

As for `O=C(NOC(=O)c1ccccc1)c1ccccc1`, the growth was 84.5% in [1]; 75.7% in [2]; 119% in [3]; 105% in assay [10]; 109% in assay [5]; 107% in [6]. Also, the growth in [7] is 115%; in assay [8], 83.5%; in assay [9], 93.7%.

Consider `Nc1ccc(Oc2ccccc2)c(Cl)c1`, for which the growth is 92.1% in assay [1]; 101% in [2]; 95% in assay [3]; 83.9% in assay [4]; 91.6% in [5]; 112% in assay [6]. The figures for the growth in assay [7], in [8] and in [9] were 113%, 91.7% and 114%, respectively.

Turning to `COc1ccc(/C=C2/C(=O)ON=C2C)cc1`, the growth in [1] was 115%; in [2] it was 99.1%; in assay [3], 105%; in assay [10], 115%; in assay [5], 100%; in assay [6], 115%. Also, the figures for the growth in assay [7], in assay [8] and in assay [9] were 111%, 102% and 115%, respectively.

On to `CN(C)c1ccc(/C=C/c2ccnc3ccccc23)cc1`, for which the growth is 21% in assay [1]; 11.7% in assay [2]; 20.2% in [3]; 84.4% in assay [4]; 69.6% in assay [10]; 45.1% in [7]. Also, the growth in assay [8] is 53.5%; in assay [9] it was 29.3%.

As for `O=[N+]([O-])/C(=C/c1ccccc1)c1ccccc1`, the growth was 88.5% in [1]; 108% in assay [2]; 105% in assay [3]; 99% in [10]; 100% in assay [5]; 104% in assay [6]. The figures for the growth in assay [7], in assay [8] and in assay [9] were 109%, 110% and 106%, respectively.

Regarding `COc1c(C)c2c(c(O)c1C/C=C(\C)CCC(=O)O)C(=O)OC2`, the growth in assay [1] is 14%; in assay [2], 57.8%; in assay [3], 11.9%; in assay [10], 44.5%; in assay [5], 45.2%; in assay [6], 12.9%. Also, the growth was 34.4% in [7] and 72% in assay [8].

In the case of `CCCCOS(=O)(=O)c1ccccc1`, the growth in assay [1] was 126%; in assay [2], 126%; in [3], 120%; in assay [10], 104%; in assay [5], 113%; in [6] it was 131%. Further, the values for the growth in [7], in [8] and in assay [9] were 112%, 107% and 107%, respectively.

`NC(CS/C(Cl)=C/Cl)C(=O)O` (stereo not given): the growth in assay [1] is 96%; in [2], 36.2%; in assay [3] it was 64.6%; in [10], 101%; in [5] it was 94%; in assay [6] it was 96.4%. Besides, the growth in assay [7] is 102%; in assay [8] it was 104%; in assay [9], 86.2%.

Take `CCOC(=O)C1(C)CCCC1N` (stereo not given): the growth in assay [1] is 90.1%; in assay [2] it was 109%; in assay [3], 106%; in assay [10] it was 99.2%; in assay [5], 131%; in [6] it was 104%. Besides, the growth in [7] is 104%; in assay [8], 98.5%; in [9], 116%.

For the compound `COc1cc2c(c(OC)c1OC)-c1ccc(NCc3ccccc3)c(=O)cc1[C@@H](NC(C)=O)CC2`, the growth in assay [1] is 2.36% (active); in [2], 8.4% (active); in [3], 14.5%; in assay [10] it was 29.6%; in assay [5], -6.57% (active); in assay [6], -15.6% (active). In addition, the growth in assay [7] was -39.2% (active); in assay [8], 17.3%; in [9] it was 66.4%.

`CCOc1ccc2c(c1)/C(=C\C=C\C1CC(C)C3CC(OCC)CCC3N1CC)CC(C)N2CC` (stereo not given): the growth in assay [1] is -47.6% (active); in [2] it was -52.2% (active); in assay [3] it was 6.8% (active); in assay [10], 15.4%; in assay [5], 14.9%; in assay [6], 32.4%. Moreover, the growth was 8.69% (active) in assay [7] and 63.6% in [8].

Values taken from PubChem BioAssay (NCI).
